AmpC no deterg: qHTS Inhibitors of AmpC Beta-Lactamase (assay without detergent); AmpC nitrocefin hydrolysis, absorbance 480 nm, 0.0001% Triton; Potency, µM (series often up to 57.1 µM), most hits filed as inhibitors; 0.52% of 330,000 active; note: nearly all actives have a fitted effect of over 20% in size
Target sequence (P00811 whole entry, looked up): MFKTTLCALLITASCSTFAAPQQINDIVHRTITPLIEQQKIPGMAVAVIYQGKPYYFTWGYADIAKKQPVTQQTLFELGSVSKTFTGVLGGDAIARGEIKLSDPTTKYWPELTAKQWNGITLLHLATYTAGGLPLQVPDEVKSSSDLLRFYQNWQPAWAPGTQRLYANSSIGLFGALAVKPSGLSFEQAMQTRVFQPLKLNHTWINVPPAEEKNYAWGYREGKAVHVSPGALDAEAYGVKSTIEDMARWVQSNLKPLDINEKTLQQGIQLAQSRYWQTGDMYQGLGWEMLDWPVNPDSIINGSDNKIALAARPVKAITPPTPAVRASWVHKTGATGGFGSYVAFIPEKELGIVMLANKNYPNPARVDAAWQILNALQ
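20 mM phosphate pH 7.0 + 0.01% (detergent screen) or 0.0001% Triton X-100; 5.3 nM AmpC reagent; cpd preinc 15 min RT; nitrocefin (800 uM stock) to start; A480 q20 s × 4 min; Activity was normalised to no-enzyme and no-compound control wells.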
Sm TGR block: qHTS Assay for the Inhibitors of Schistosoma Mansoni Peroxiredoxins; Schistosoma mansoni thioredoxin glutathione reductase (TGR), Q962Y6; purified TGR, DTNB reduction, TNB absorbance 405 nm; Potency, µM (doses to about 114 µM), most hits filed as inhibitors; 3% of 360,000 active; note: nearly all actives have a fitted effect of over 60% in size
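TGR 20 nM + NADPH 100 uM (dispensed conc.), cpd preinc 15 min RT; start with NADPH (500 uM addition) then DTNB (15 mM addition). Kinetic TNB absorbance, 405 nm filter. Four-parameter Hill fit across titration.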
AmpC detergent: qHTS Inhibitors of AmpC Beta-Lactamase (assay with detergent) | Potency, µM (top dose mostly 114 µM), most hits filed as inhibitors | 0.041% of 370,000 active | P00811 | AmpC hydrolysis of nitrocefin, absorbance 480 nm, 0.01% Triton; note: nearly all actives have a fitted effect of over 25% in size
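AmpC (5.3 nM in the dispensed reagent) in 20 mM phosphate pH 7.0 with 0.01% (detergent screen) or 0.0001% Triton X-100 was preincubated with compounds for 15 min at room temperature. Nitrocefin was then added from an 800 uM solution, and hydrolysis was followed at 480 nm.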
Hits are given with their value; - = inactive; ? = inconclusive; . = no result given. An excerpt weighted towards active compounds, which were near 3.3% of everything screened. Calls come from the whole dose curve; as a rule, active = well fitted curve in the direction sought with a large enough effect; inconclusive = small, poorly fitted or top-dose-only effect, or another doubt; inactive = no such curve, though single readings can be large; an effect the other way counts as inactive or inconclusive.

SMILES	AmpC no deterg	Sm TGR block	AmpC detergent
CC(=O)c1ccccc1C(=O)N1CCCC(C(=O)c2ccc(C(F)(F)F)cc2)C1 (stereo not drawn)	-	39.8µM	-
Cc1ccc2nc(CSc3nnc(NC(=O)c4ccc(C(C)(C)C)cc4)s3)cc(=O)n2c1	.	-	-
CC(C)CCNC(=O)c1cccc(-n2cnc3cccnc32)c1	.	-	-
COc1ccc(C(=O)[C@H]2[C@H]3C(=O)N(c4ccccc4)C(=O)[C@H]3C3C=CC=NN32)cc1 (stereo partly drawn)	-	?	-
COc1ccccc1CNC(=O)CCCN1C(=O)CCn2nc(-c3cn(C)c4ccccc34)cc21	.	-	-
CC(=O)N1CCc2cc(S(=O)(=O)C(C)CC(=O)NCc3ccc(C)o3)ccc21 (stereo not drawn)	-	?	-
COC(=O)c1sc2c(c1C)c(=O)n(-c1ccccc1)c(=O)n2CC(=O)Nc1cccc(C)c1	.	-	-
COc1ccc(C(=O)CSc2nnc(-c3cccnc3)n2Cc2ccco2)cc1	-	56µM	?
O=C(CSc1nnnn1-c1ccccc1)Nc1ncc(Cc2ccccc2Cl)s1	-	-	-
COC(=O)C1=C(C)N(Cc2ccco2)C(=O)/C1=C\c1ccc(N(C)C)cc1	-	-	-
Cc1ccc(NC(=O)CSc2nnc3c(n2)[nH]c2ccccc23)cc1	-	-	?
CC(=O)N1CCc2cc(S(=O)(=O)CCC(=O)NCc3ccc(C)o3)ccc21	-	11.2µM	-
COc1cccc(CN2CCN(Cc3ccc4c(NC(C)=O)cccc4n3)CC2CCO)c1 (stereo not drawn)	-	20µM	-
CCOc1ccccc1CNC(=O)CSc1n[nH]c(-c2ccccc2)n1	.	-	-
COc1ccc2[nH]c3c(c2c1)CCC/C3=N\N	-	45µM	-
COc1ccc(NC(=O)/C=C/c2cc(OC)c(OC)c(OC)c2)cn1	-	45µM	-
CCOCCCn1c(SCC(=O)Nc2ccccc2Cl)nc2c(oc3ccccc32)c1=O	.	-	-
COc1ccccc1-c1nnc(C2CCN(S(=O)(=O)c3ccccc3)CC2)o1	.	-	-
Cc1ccc2c(c1)N(C(=O)N1CCC(C(=O)NCc3cccc(Br)c3)CC1)CCO2	.	-	-
Cn1cc(Br)c(C(=O)Nc2c(F)c(F)c(F)c(F)c2F)n1	-	-	-
COc1ccccc1C(=O)COC(=O)CCCN=C1NS(=O)(=O)c2ccccc21	-	-	-
O=C(NNC(=O)c1cccnc1)c1ccncc1	-	-	-
CCOc1ccc(/C=N/N2C(C)CCCC2C)cc1OC (stereo not drawn)	-	-	?
CC(NC(=O)Nc1ccc(Cl)c(Cl)c1)C(c1ccccc1)N1CCOCC1 (stereo not drawn)	-	-	-
O=C(NCCN1CCOCC1)c1cc(-c2ccc(Cl)cc2)on1	-	-	-
SMILES	AmpC no deterg	Sm TGR block	AmpC detergent
COc1ccc(NC(=O)Cc2csc(COc3cccc(C)c3)n2)cc1OC	.	-	-
O=C(C1=C[C@@H](c2ccc(Br)cc2)C[C@@H](OCCCCO)O1)N1CCOCC1	-	?	-
c1cncc(CSc2nnc(-c3cccnc3)n2Cc2ccco2)c1	-	?	?
COc1cc2c(cc1NC(=O)Nc1ccc(C)cc1)oc1ccccc12	-	-	-
Cc1ccc(Nc2nc(C)nc(N)c2S(=O)(=O)c2ccccc2)cc1	.	-	-
COC(=O)C1=C(C)NC(=O)/C1=C\c1cc(C)n(-c2cccc(C)c2)c1C	-	25µM	-
COC(=O)C1=C(O)/C(=C\c2cc(C)n(-c3ccc(F)cc3)c2C)N=C1C	-	28µM	-
COc1cccc(NC(=O)C/C(C)=N/NC(=O)c2ccccc2Cl)c1	-	-	-
C=CCn1c(CNC(=O)c2ccco2)nnc1SCC(=O)c1ccc(F)cc1	-	-	-
CC(=O)N1N=C(c2c(-c3ccccc3)c3cc(C)ccc3[nH]c2=O)CC1c1ccco1 (stereo not drawn)	-	-	-
CCOc1ccc(C2C(=O)N(C3CCCCC3)CC(=O)N2Cc2ccccc2OC)cc1OC (stereo not drawn)	.	-	-
CCc1ccccc1NC(=O)Cn1c(=O)nc(-c2ccccc2)c2ccccc21	.	-	-
O=C(CSCc1ccc(Cl)cc1)Nc1ccc2c(c1)OCCO2	11µM	-	-
Cc1ccc(NC(=O)CSc2nc(-c3ccco3)nc3cc(=O)[nH]n23)cc1C	.	22µM	-
CC(=O)Oc1ccc(C(=O)[C@H]2[C@H]3C(=O)N(c4ccc(C)cc4)C(=O)[C@H]3[C@@H]3C=CC=NN32)cc1	-	?	-
CC1=NN(c2cccc(C(=O)O)c2)C(=O)/C1=C\C=C/c1ccccc1	-	11µM	-
Cc1ccccc1Cn1c2ccccc2c2cnn(CC(=O)NCCc3ccc(Cl)cc3)c(=O)c21	.	-	-
CCn1cc2c(n1)-c1c(oc(C(=O)Nc3cccc(C)c3C)c1C)CC2	.	-	-
COc1ccc(OC)c(NC(=O)CN2CCCN(Cc3ccccc3Cl)S2(=O)=O)c1	.	-	-
CCCCCn1c(C(C)NC(=O)c2ccccc2)nc2ccccc21 (stereo not drawn)	.	-	-
C/C(CC(=O)Nc1ccc(Cl)c(C(F)(F)F)c1)=N\NC(=O)c1cc2ccccc2cc1O	10µM	-	-
Cc1ccc(C(=O)c2cn(Cc3cccc(C)c3)c3nc(C)ccc3c2=O)cc1	.	-	-
Cc1ccc(-c2nnc3c(C(F)(F)F)nc4ccccc4n23)cc1	0.14µM	-	?
COc1ccccc1N(C)S(=O)(=O)c1ccc(C(=O)OCC(=O)NCc2ccco2)cc1	-	-	?
O=C(C1=C[C@H](c2ccc(Br)cc2)C[C@H](OCc2ccc(CO)cc2)O1)N1CCOCC1	-	-	-
SMILES	AmpC no deterg	Sm TGR block	AmpC detergent
COCCn1c(C)cc2c(c1=O)C(c1ccccc1F)C(C#N)=C(N)O2 (stereo not drawn)	-	-	-
Cc1cc(C)cc(-n2cnc3cc(C(=O)NCCc4ccccc4)ccc32)c1	.	-	-
Cc1ccc2cccc(OCC(=O)NCc3ccco3)c2n1	-	45µM	-
COc1ccc(-c2noc(CSc3nnc(Cc4ccccc4)n3-c3cccc(C)c3)n2)cc1	.	-	-
CCOc1ccc(Cn2c(CNS(=O)(=O)c3ccc(C(C)(C)C)cc3)nc3cccnc32)cc1	.	-	-
COc1ccc(NC(=O)CC2Sc3ncnn3C2=O)cc1 (stereo not drawn)	-	0.631µM	?
O=C(NCc1ccccn1)c1nn(-c2ccccc2Cl)nc1CO	.	-	-
O=C(CSc1nnc2c(n1)[nH]c1ccccc12)Nc1ccc2c(c1)OCO2	8.9µM	-	-
Cc1cc(Sc2nnc(/N=C/N(C)C)s2)c2ccccc2n1	-	3.5µM	-
CCn1c(=S)sc2c(=O)n(CC(=O)Nc3ccc(Cl)cc3)c(C)nc21	7.08µM	-	-
CCOC(=O)/C=C1\SCC(=O)N1CC(=O)NC(c1ccccc1)c1ccccc1	28µM	-	-
COCCCNC(=O)c1ccc(Cn2c(=O)c3ccccc3n(CC(N)=O)c2=O)cc1	.	-	-
COc1cc(CN2CCN(Cc3ccc4cc(F)ccc4n3)CC2CCO)cc(OC)c1 (stereo not drawn)	-	40µM	-
O=C(CSc1nnc(-c2cccnc2)n1Cc1ccco1)N1c2ccccc2Sc2ccccc21	-	25µM	-
CC1CCN(C(=O)Cn2cc(SCc3ccccc3)c3ccccc32)CC1	.	-	-

Source: PubChem
